From PubChem BioAssay AID1159580 (chemical genetic matrix, 2015)
Out of some 5,500 compounds screened, about 2,000 (36%) were called active. Another 18% or so got no clear call; they are omitted. Rule as the data show it: active = normalized growth mostly below about 0.91 (no sharp cut-off); inconclusive = no clear call, values can overlap the other calls; inactive = mostly above about 0.92. The list shows a part of the results.

Test: chemical genetic growth profiling, strain panel (AID 1159580);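 also: tested at 20 µM; growth read once vehicle control cultures reached saturation at 30 °C; 1 = growth at the plate median or of vehicle wells; lower values mean less growth of the strain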
Conditions: S. cerevisiae deletion strains, growth OD

Measured: normalized growth

c1cnc2c(c1)ccc1cccnc12
inactive: locus YAL040C, strain CLN3, hits give low values 1.07
active: locus YAL013W, strain DEP1, hits give low values 0.0762 | locus YCL061C, strain MRC1 (second series), hits give low values 0.0542 | locus YDR363W, strain ESC2, hits give low values 0.0973 | locus YER002W, strain NOP16, hits give low values 0.0834 | locus YGR078C, strain PAC10, hits give low values 0.109 | locus YJR075W, strain HOC1, hits give low values 0.0769 | locus YNL153C, strain GIM3, hits give low values 0.103 | locus YNL175C, strain NOP13, hits give low values 0.0953 | locus YNL197C, strain WHI3, hits give low values 0.0905 | locus YNL224C, strain SQS1, hits give low values 0.123 | locus YNL322C, strain KRE1, hits give low values 0.0666 | locus YOR083W, strain WHI5 (second series), hits give low values 0.0868
